This passage reports activity change results from PubChem BioAssay AID2094 (Broad Institute, 2009).

The structures appear in SMILES notation. Among all 300,000 compounds or so, about 1,200 (0.4%) were called active. This excerpt belongs to a sample that is enriched for actives. A number with no mark means an inactive call. Cut-off read from the data, not from the text of the source: active = activity change below about -75% (passing the limit was not always enough); inconclusive = no clear call, values can overlap the other calls.

The nature of this test: modulation of AI-2 quorum-sensing luminescence – JMH597 strain, luminescence/OD600 ratio, primary screen (AID 2094).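 Note: luminescence divided by OD600 gain over 9 h not by final OD600 alone.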 The note with it: Vibrio harveyi JMH597 AI-2 luminescence/OD600 ratio, 9 h; at 7.5 µM; hits give low values; 0 = neutral-control median; strain lacks LuxN and CqsS sensors.
Regarding `CCN(CC)c1ccc(S(=O)(=O)N2CCCCC2)cc1NC(=O)C1=COCCO1`, the activity change is 0.314%.
Then `Cc1nnc(N/N=C/c2ccccn2)[nH]c1=O`, with -29.7%; and `CCCc1cc(=O)oc2c(C)c(OC(C)C(=O)NCC(O)c3ccccc3)ccc12` (centres undefined), with 23.7%; and `O=C(COc1ccc([N+](=O)[O-])cc1)Nc1ccc(N2CCCC2)cc1`, with 44.5%.
Turning to `O=C(CCNS(=O)(=O)c1ccc(Br)s1)NCc1ccccc1Cl`, the activity change was 32.2%.
On to `COc1ccc(S(=O)(=O)NC(C)C(=O)Nc2cccc([N+](=O)[O-])c2)cc1` (centres undefined), for which the activity change is 16.9%.
The value for `COc1ccc(/C(N)=N/OC(=O)CCCc2ccccc2)cc1` was 749%.
Consider `Nc1c(-c2ccccc2)nnn1Cc1ccccc1`, for which the activity change was -76.6% (active).
With `N/C(=N\OC(=O)CCc1ccccc1)c1ccc(Cl)cc1`, the activity change was 7.92%.
The value for `COc1ccc(CCC(=O)c2ccc(OC)cc2)cc1` was -82.8% (active).
Consider `COCC(=O)N1CCCC(C(=O)c2ccc(C(F)(F)F)cc2)C1` (centres undefined), for which the activity change is 13.4%.
Consider `Cc1cc(-c2ccccc2)nc(N2CCC(C(=O)NC34CC5CC(CC(C5)C3)C4)CC2)n1`, for which the activity change is 31.5%.
Turning to `C=CCO/N=C/C1=C(O)C(C(=O)OC)C(C)(C)CC1=O` (centres undefined), the activity change was 9.19%.
Consider `Cc1ccccc1NC(=O)CCOc1ccccc1`, for which the activity change is -83.3% (active).
For `CCc1ccc(-c2cc(C)no2)cc1S(=O)(=O)NCCc1ccc(S(N)(=O)=O)cc1`, the activity change is 9.18%.
The value for `Nc1c(C(=O)Nc2ccc3c(c2)OCCO3)nnn1Cc1ccccc1` was 9.93%; that for `Cc1cc(C)n(CCNCc2c(C(=O)N3C[C@@H](C)O[C@@H](C)C3)nc3ccc(Cl)cn23)n1` was 11%; that for `O=C(CCC(=O)c1cccs1)Nc1nc2ccccc2s1` was -87.3% (active).
For `CCc1cccc(NC(=O)CCCN2C(=O)C(c3ccccc3)Oc3cccnc32)c1` (centres undefined), the activity change is 34.6%.
For `COc1ccc(-c2nn(-c3ccccc3)cc2/C=C\C(=O)Nc2ccc(C(=O)O)cc2)cc1`, the activity change was 21.3%.
As to `CCNC(=O)N1CCCC(C(=O)c2ccc(-c3ccccc3)cc2)C1` (centres undefined), the activity change was -9.07%.
`O=C(O)CCc1cccnc1`: the activity change was 7.07%.
The value for `Cc1ccc(C(=O)O)cc1N1C(=O)CCCC1=O` was 28.2%.
In the case of `O=C(/C=C/c1ccc2c(c1)OCO2)NCc1ccc(F)cc1`, the activity change was -82.8% (active).
Take `O=S1(=O)N=C(N(CCO)/N=C/c2ccccc2F)c2ccccc21`: the activity change is 15.9%.
As for `CC(=O)c1ccc2c(c1)OCCOCCOc1ccc(C(C)=O)cc1OCCOCCO2`, the activity change was 17.9%.
With `COc1ccc2ccccc2c1/C=N/NC(=O)c1cc(C)[nH]n1`, the activity change was 11.2%.
On to `CCC(C)N(C(=O)COC(=O)C1C(C(=O)OC)=C(C)NC(C)=C1C(=O)OC)C1CCS(=O)(=O)C1` (centres undefined), for which the activity change was 18.1%.
Take `Cc1nc(CN2CCN(C(=O)CCc3nnc(Cc4c[nH]c5ccccc45)o3)CC2)cs1`: the activity change was 18%.
For `COc1ccc(OCCC(=O)c2ccc(OC)cc2)cc1`, the activity change is 30.2%.
As to `CCc1ccc(S(=O)(=O)N/N=C\c2ccc([N+](=O)[O-])o2)cc1`, the activity change was 28.2%.
For the compound `O=C(NCc1cccs1)C1CCN(S(=O)(=O)c2ccc(Cl)cc2)CC1`, the activity change is 14.4%.
Regarding `COc1cccc(C(=O)NC(=O)Nc2nc(C)cc(C(F)(F)F)n2)c1`, the activity change is 11%.
For `O=C(Nc1ccccc1Cl)Nc1cccc2cccnc12`, the activity change is 24.3%.
For the compound `O=C(O)c1c(NC(=O)N2CCCC2)sc2c1CCCC2`, the activity change was 6.56%.
As to `O=C1COc2ccc(S(=O)(=O)Nc3ccc(OC(F)(F)F)cc3)cc2N1`, the activity change is -94.2% (active).
Regarding `Cc1cc(C(=O)OCC(=O)Nc2ccc(F)c(F)c2)c(C)o1`, the activity change was -93.5% (active).
Turning to `CCOc1ccc(/C=N/OCC(=O)NCc2cccs2)cc1`, the activity change was 5.49%.
Turning to `Cc1cccc(C(=O)OCC(=O)Nc2ccc(F)cc2)c1`, the activity change is -25.5%.
With `O=C(Cn1nc(C(=O)O)c2ccccc2c1=O)Nc1ccc(F)cc1`, the activity change was 18.2%.
The value for `COc1cccc(NC(=O)c2ccc(S(=O)(=O)N(C)C)cc2)c1` was 14.9%.
Regarding `CCN(CC)c1ccc(NC(=O)c2ccc(=O)[nH]c2)cc1S(=O)(=O)Nc1ccc(OC)cc1`, the activity change is 18.7%.
Then `O=C(/C=C/c1ccc(Cl)c([N+](=O)[O-])c1)c1ccc(O)cc1`, with -37.5%.
For the compound `O=C(NC1CCN(C(=S)Nc2ccc(Cl)cc2)CC1)C1CCCCC1`, the activity change is 16.7%.
Then `CCNc1nc(NC(C)C)nc(OCCOC(=O)c2ccccc2)n1`, with 23.7%; and `CC(=O)N(CC(O)CO)c1c(I)c(C(=O)NCC(O)CO)c(I)c(C(=O)NCC(O)CO)c1I` (centres undefined), with 14.8%; and `Oc1ccc2ccc3cccc[n+]3c2c1`, with 42.1%.
For `CC(C)(C)c1cc(C(=O)N/N=C/c2ccc([N+](=O)[O-])s2)n[nH]1`, the activity change was 16.7%.
Then `CCOC(=O)c1nn(-c2cccc(C)c2)cc1C(=O)c1ccccc1`, with -88.4% (active).
For the compound `O=C1/C(=C/c2ccc3c(c2)OCO3)Oc2cc(OCC(=O)N3CC(O)C[C@H]3C(=O)O)ccc21` (some centres undefined), the activity change is 29%.
Regarding `CCCC1NC(=O)NC(C)=C1C(=O)OCC` (centres undefined), the activity change was 2.55%.
As for `NC(=O)c1ccc(-c2csnn2)cc1`, the activity change was -13%.
Regarding `O=C(CCC(=O)c1cccs1)NC1CCCCCC1`, the activity change is -7.35%.
Consider `Cc1cc(C)c2nc(-c3cccnc3)cc(C(=O)Nc3ccc(S(=O)(=O)Nc4onc(C)c4C)cc3)c2c1`, for which the activity change was 39.3%.
Then `CO/N=C/CC(=O)c1ccc(OC)cc1`, with 8.95%.
Consider `CCCCCc1ccc(-c2ccc(OCC)cc2)nc1`, for which the activity change was -0.256%.
In the case of `CC(=O)c1cccc(OCc2cc(C(=O)NC(C)Cc3cccnc3)no2)c1` (centres undefined), the activity change is -85.8% (active).
The value for `Cc1ccc(OCc2cc(C(=O)N(C)CCn3ccnc3C)no2)cc1C` was 14.9%; that for `Cc1ccccc1C(=O)NC(=S)Nc1ccc(N2CCN(C(=O)c3ccccc3)CC2)cc1` was 13.3%; that for `COCC1CCN(C(=O)c2ccc3oc(Cc4ccccc4)nc3c2)C1` (centres undefined) was 0.814%.
In the case of `Oc1ccc(-c2cccc(-c3ccc(O)cc3)c2)cc1`, the activity change is -10.9%.
With `Cc1csc(OCC(=O)Nc2ccc(C)c(C)c2)n1`, the activity change was 15.5%.
The value for `CCOC(=O)N1CCN(S(=O)(=O)c2ccc(Br)cc2)CC1` was 14.3%; that for `Cc1ccccc1C(=O)Nc1ccc(N2CCCCCC2)cc1` was -80.7% (active).
Take `Cc1ccc(OCc2cc(C(=O)N(C)CCc3ccccc3)no2)cc1C`: the activity change is 36%.
Then `CCc1ccc(C(=O)CSc2nnc(C)c(=O)[nH]2)cc1`, with 17.8%; and `CCSc1nsc(NC(=O)Nc2ccccc2OC)n1`, with 11.5%.
Take `COc1ccc(C(=O)NNC(=S)NC(=O)c2ccccc2)cc1`: the activity change is -106% (active).
For `O=S(=O)(Nc1ccccn1)c1ccc(Oc2ccccc2)cc1`, the activity change was 21.1%.
Regarding `Cc1ccc(NC(=O)C2CCN(S(=O)(=O)c3ccc4c(c3)NC(=O)CO4)CC2)cc1C`, the activity change is -2.55%.
Consider `COc1cccc(NC(=O)NCc2ccc(F)cc2)c1`, for which the activity change is -88.7% (active).
As for `Cc1cccc(CCNS(=O)(=O)c2ccc3c(c2)NC(=O)CO3)c1`, the activity change was -59.5%.
As to `O=C(NC(=S)Nc1ccccc1C(=O)O)c1ccc(-c2ccc(Br)cc2)o1`, the activity change is 9.83%.
The value for `CC1COc2ccccc2N1C(=O)c1ccc(F)cc1` (centres undefined) was 25.4%; that for `C/C=C/C(=O)OCc1csc(CC(=O)Nc2ccccc2C)n1` was 48.5%.
Consider `S=C(NCc1ccc(Cl)cc1)NC1CCCCC1`, for which the activity change was -86.1% (active).
On to `Cc1ccc(Cc2nc(-c3cccc(C)c3)no2)cc1`, for which the activity change was -81.8% (active).
For `CSCCC(NC(=O)c1ccco1)C(=O)Nc1cc(C)ccn1` (centres undefined), the activity change is 30%.
Take `COc1ccc(C)cc1N(CC(=O)NC(C)c1ccccc1)S(C)(=O)=O` (centres undefined): the activity change is 17.3%.
As for `O=C(O)c1ccc(S(=O)(=O)N2CCC(Cc3ccccc3)CC2)cc1`, the activity change was 38.4%.
As for `COc1cccc(NC(=O)NCCN2CCCCC2)c1`, the activity change was 8.92%.
Consider `COc1ccc(N2CCN(S(=O)(=O)c3cc(Br)cnc3N)CC2)cc1`, for which the activity change was 15.8%.
With `O=C(COc1ncnc2ccccc12)NC(=O)NCc1ccccc1`, the activity change is -86.9% (active).
The value for `CCN(CC)C(=O)CN(c1cccc(OC)c1)S(=O)(=O)c1ccc(C)cc1` was 9.13%; that for `COc1ccc(Oc2c(Cl)cnn(-c3ccccc3)c2=O)cc1` was 8.72%.
`O=C(CC1SC(=Nc2ccccc2)N(Cc2ccccn2)C1=O)Nc1cccc(Cl)c1` (centres undefined): the activity change is 3.68%.
In the case of `Cc1ccc(Oc2cnn(-c3ccccc3)c(=O)c2Br)cc1`, the activity change is -95.8% (active).
Take `CC(=O)Nc1ccc(NC(=O)COc2ncnc3ccccc23)cc1`: the activity change is -8.91%.
On to `COc1ccccc1/C=C/C=N/n1c(-c2ccc(Cl)cc2Cl)n[nH]c1=S`, for which the activity change is -0.967%.
In the case of `CCN(CC(=O)NCc1cccs1)C(=O)c1cccc(S(=O)(=O)Nc2ccccc2OC)c1`, the activity change is 5.29%.
Take `CC(C)(C)c1ccc(CN2C(=O)c3ccccc3S2(=O)=O)cc1`: the activity change was 21.7%.
Consider `C/C(=N\NC(=O)c1ccc(C)cc1)C1C(=O)c2ccccc2C1=O`, for which the activity change was 17%.
On to `O=C(/C=C/c1ccc2c(c1)OCO2)NCc1cn2cc(Cl)ccc2n1`, for which the activity change is 2.46%.
Then `CC1(C)C/C(=N/Nc2ccc([N+](=O)[O-])cc2[N+](=O)[O-])C(C)(C)O1`, with 18.5%; and `Cc1nn(CC(=O)Nc2ccc(F)cc2)c(=O)c2ccccc12`, with -95.2% (active); and `Cc1nn(CC(=O)Nc2ccc3c(c2)nc(CN2CCCCC2)n3C)c(=O)c2ccccc12`, with 18.4%.
On to `CSc1nsc(NC(=O)Nc2ccccc2)n1`, for which the activity change is 37.1%.
`COC(=O)C1CCN(C(=O)c2ccc3oc(Cc4ccc(Cl)cc4)nc3c2)CC1`: the activity change was -86% (active).
As to `C=CCSc1nsc(NC(=O)Nc2cccc(C(C)=O)c2)n1`, the activity change is -85% (active).
